Bioassay records (PubChem BioAssay)
ELG1 repair inh: inhibitors of ELG1-dependent DNA repair in HEK293T cells; HEK293T ELG1-luciferase reporter, luminescence, 16 h; DNA damage induced by 5-fluorouridine; Potency, µM (series often up to 46.1 µM), actives largely listed as inhibitors; hit rate 2.3% among 330,000; further: nearly all actives have a fitted effect of over 55% in size
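Cells (2,000 per well) received 5-fluorouridine plus test compound or DMSO and were incubated 16 hr at 37 °C, 5% CO2. Luciferase activity was read by luminescence 30 min after ONE-Glo addition; signal suppression marked inhibition of damage-induced ELG1 function.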
Rab9 prom act: activates the Rab9 promoter; Huh7 Rab9 promoter-luciferase reporter, luminescence, 24 h; Potency, µM (doses to about 9.22 µM), most hits filed as activators; hit rate 2.8% among 320,000; AID 485297; further: nearly all actives have a fitted effect of over 60% in size
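Measured in stably transfected Huh7 cells bearing a Rab9 promoter–luciferase construct: 24 h compound treatment at 37 °C, followed by luminescence detection.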
NPC1 promoter act: activates the NPC1 promoter | hit rate 2.4% among 320,000 | AID 485313 | Huh7 NPC1 promoter luciferase reporter, 24 h | Potency, µM (highest dose often 9.22 µM), most hits filed as activators; further: nearly all actives have a fitted effect of over 60% in size
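Luciferase expression driven by the NPC1 promoter was measured in stably transfected Huh7 cells after a 24 h compound incubation, using a luciferase reagent and a luminescence read.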
FLuc counter: counter-screen for miR-21 project: firefly luciferase inhibitors or activators; P08659; purified FLuc, Km substrates, luminescence inhibition; Potency, µM (highest dose often 57.5 µM), most hits filed as inhibitors; hit rate 6.9% among 360,000; AID 588342; further: nearly all actives have a fitted effect of over 55% in size
Target sequence (P08659 whole entry, looked up): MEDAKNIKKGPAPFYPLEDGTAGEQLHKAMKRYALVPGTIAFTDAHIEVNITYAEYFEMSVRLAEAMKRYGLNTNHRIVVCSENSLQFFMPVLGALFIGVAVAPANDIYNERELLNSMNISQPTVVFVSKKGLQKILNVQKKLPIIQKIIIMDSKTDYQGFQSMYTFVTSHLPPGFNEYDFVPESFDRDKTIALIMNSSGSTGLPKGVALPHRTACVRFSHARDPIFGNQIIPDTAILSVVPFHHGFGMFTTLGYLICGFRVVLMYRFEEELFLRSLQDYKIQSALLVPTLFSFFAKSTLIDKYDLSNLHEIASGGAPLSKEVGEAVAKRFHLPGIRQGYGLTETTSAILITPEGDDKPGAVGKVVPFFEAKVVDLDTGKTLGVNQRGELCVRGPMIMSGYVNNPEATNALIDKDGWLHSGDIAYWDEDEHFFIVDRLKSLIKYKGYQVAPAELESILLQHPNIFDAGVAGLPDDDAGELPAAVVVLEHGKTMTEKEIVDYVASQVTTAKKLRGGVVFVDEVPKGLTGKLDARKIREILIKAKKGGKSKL
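Purified P. pyralis luciferase, 10 nM final, with Km-level 10 uM D-luciferin and 10 uM ATP in 50 mM Tris acetate pH 7.5, 10 mM Mg acetate, 0.01% Tween-20, 0.05% BSA; 6-point qHTS titration about 60 µM downward; luminescence read.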
SMN2 splice up: SMN2 splice variant enhancement; HEK293 SMN2-luciferase splicing reporter, luminescence, 30-36 h; Potency, µM (top dose mostly 46.1 µM), most hits filed as activators; hit rate 2.8% among 210,000; further: nearly all actives have a fitted effect of over 55% in size
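HEK293 cells carry an SMN2 […]–luciferase reporter in which exon 7 inclusion puts luciferase in frame. Cells were plated 10-12 h before compound addition, then incubated 30-36 h at 37C. ONE-Glo luminescence was read; sodium butyrate at 4.5 mM final served as control.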
ELG1 genotox: inducers of genotoxicity in HEK293T ELG1-luciferase cells; Potency, µM (series often up to 46 µM), actives largely listed as activators; HEK293T ELG1-luciferase reporter, luminescence, 16 h; AID 504466; hit rate 1.3% among 330,000; further: nearly all actives have a fitted effect of over 60% in size
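Screening used a luciferase reporter fused to human ELG1 in HEK293T cells. Luminescence was read on a CCD plate imager after 16 hr exposure and 30 min ONE-Glo incubation.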
A number is an active result; i = inactive; ? = inconclusive; nt = not tested or not shown; [ ] = remark or other dose. Hits are enriched below; roughly 9.3% of the tested compounds scored in any of these assays. The call rests on the fitted dose curve; in most records, active means well fitted curve in the direction sought with a large enough effect; inconclusive means small, poorly fitted or top-dose-only effect, or another doubt; inactive means no such curve, though single readings can be large; an effect the other way counts as inactive or inconclusive.

SMILES | ELG1 repair inh | Rab9 prom act | NPC1 promoter act | FLuc counter | SMN2 splice up | ELG1 genotox
CCOc1ccc(NCC(=O)N/N=C/C=C/c2ccccc2)cc1 | i | i | i | 13.5µM | i | i
CC1=NN(c2ccccc2C(=O)O)C(=O)C1N=Nc1ccccc1 (stereo not given) | i | i | i | 15µM | nt | i
CCCN(C(=O)c1cc(C)ccc1C)c1c(N)n(Cc2ccccc2)c(=O)[nH]c1=O | i | i | i | i | nt | i
CCNC(=S)N/N=C/c1ccc(OCCOc2ccccc2C)cc1 | i | i | i | i | i | i
CCOCCCN(Cc1ccco1)C(=O)c1cc2c(=O)[nH]c3ccc(C)cc3c2s1 | 16µM | i | i | i | i | i
Cc1occc1C(=O)NNC(=S)Nc1ccccc1 | ? | 2.5µM | ? | ? | ? | ?
Nc1c(C(=O)N2CCOCC2)sc2nc3c(cc12)CCC3 | ? | 0.89µM | 1.3µM | 7.6µM | 11µM | 2.9µM
O=C(COC(=O)C12CC3CC(CC(O)(C3)C1)C2)Nc1ccccc1OC(F)F | i | i | i | ? | i | i
O=C(c1cc2cc3ccc(Cl)cc3nc2o1)N1CCCCCC1 | ? | 3.5µM | 2.5µM | 2.7µM | nt | ?
CCOc1ccc(CCNC(=O)c2cc3n(n2)CCCN(Cc2ccc(C)cc2)C3=O)cc1OCC | nt | nt | nt | i | nt | nt
O=C(CSc1ccc(-c2ccccn2)nn1)N1CCc2ccccc21 | i | i | i | ? | i | i
C/C(=N\NC(=O)C(O)c1ccccc1)c1cccnc1 (stereo not given) | i | i | i | i | nt | i
CC(C)(C)C(=O)Nc1ccc(-c2csnn2)cc1 | ? | 2.8µM | ? | 24µM | nt | ?
O=C(NC1CCCCCC1)c1ccc(Br)o1 | ? | i | i | ? | nt | i
CS(=O)(=O)c1cnc2c(-c3ccsc3)cnn2c1N | ? | 2.8µM | 2.8µM | 11µM | 13µM | 21µM
CC1=C(C)/C(=N\OC(=O)/C=C/c2ccccc2)C=CC1=O | i | i | i | i | i | i
CCOC(=O)N1CCc2c(sc3c2c(=O)n(Cc2ccccc2)c(=O)n3CC(=O)Nc2ccc(C)c(C)c2)C1 | nt | nt | nt | i | i | nt
COc1cccc(/C(C)=N/NC(=O)c2ccc(N(C)C)cc2)c1 | ? | 3.5µM | ? | 19µM | ? | ?
CC1CCN(C(=O)c2ccc(S(=O)(=O)NCc3ccco3)cc2)CC1 | i | i | i | i | nt | i
Cc1ccc(NC(=O)c2cnn(-c3ccccc3)c2C)cc1 | ? | 0.4µM | 0.32µM | 1.1µM | nt | 1.5µM
Cc1ccc(-n2nc(CO)c(C(=O)NCCCc3ccccc3)n2)cc1C | nt | nt | nt | 5.4µM | i | nt
CCCCOc1ccc(C(=O)Nc2ccc(S(=O)(=O)Nc3nc(C)cc(C)n3)cc2)cc1 | nt | nt | nt | ? | i | nt
CC(C)(C)c1ccc(C(=O)NCCCNC(=O)c2cccnc2)cc1 | ? | ? | i | 17µM | nt | i
Cc1ccc(NC(=O)c2ccccc2OCC(=O)c2ccc(F)cc2)cc1 | i | i | i | i | i | i
CC(=O)c1sc(NC(=O)CS(=O)(=O)c2ccccc2)nc1C | i | i | i | i | nt | i
SMILES | ELG1 repair inh | Rab9 prom act | NPC1 promoter act | FLuc counter | SMN2 splice up | ELG1 genotox
CCOc1ccccc1N1CCN(C(=O)c2ccc(NS(=O)(=O)c3ccc4[nH]c(=O)[nH]c4c3)cc2)CC1 | i | i | i | i | nt | i
N#C/C(=C\c1ccccc1O)C(=O)Nc1cccnc1 | ? | 1.6µM | 2.8µM | 3µM | nt | ?
CN(C)C(=O)CSc1nc2ccccc2n1Cc1ccccc1 | i | i | i | i | i | i
COc1ccc(C(=O)N(Cc2ccco2)Cc2ccc(C)o2)cc1 | nt | nt | nt | i | i | nt
FC(F)(F)c1cc(-c2ccc(Cl)cc2)nc(NCc2cccnc2)n1 | 21µM | i | i | i | i | i
CN(/N=C/c1ccc(Cl)cc1)c1ncc(Cl)cc1C(F)(F)F | i | i | i | ? | nt | i
O=C(CCN1C(=O)C2CCCCC2C1=O)Nc1nc2ccc(F)cc2s1 (stereo not given) | ? | 0.4µM | 0.63µM | 0.85µM | nt | ?
Cc1ccc(Nc2nnc(SCC(=O)Nc3ncc(S(=O)(=O)c4ccc([N+](=O)[O-])cc4)s3)s2)cc1 | ? | i | i | 2.4µM | i | ?
Cc1ccc(CN2C(=O)CSC2c2ccc(F)cc2)cc1 (stereo not given) | i | i | i | i | nt | i
COc1ccc(/C=N/NC(=O)c2ccc3nc[nH]c3c2)c(OC)c1 | i | i | i | 17µM | nt | i
Cc1c(C(=O)NCc2cccnc2)oc2ccc(S(=O)(=O)N3CC(C)CC(C)C3)cc12 (stereo not given) | i | i | i | i | i | i
N/C(=N\OC(=O)c1ccccc1)c1cccnc1 | ? | i | i | 5.4µM | nt | ?
CCCN1CCC(=O)N([C@H](CSc2ccc(Br)cc2)c2ccccc2)CC1 | ? | ? | i | 17µM | nt | i
Cc1cccc(NC(=S)N/N=C/c2ccc(Cl)c([N+](=O)[O-])c2)c1 | i | i | i | i | i | i
Cc1sc2ncnc(Nc3ccc(O)cc3)c2c1C | i | i | i | i | nt | i
CNc1ncc(C(=O)c2ccc(Cl)c(Cl)c2)s1 | ? | ? | 3.55µM | ? | i | ?
CCOc1cc(/C=C/c2nc3ccccc3s2)ccc1OCC(=O)N1CCOCC1 | 23µM | i | i | ? | i | i
CCOc1cc(C(=O)OCC(=O)c2c(C)[nH]c3ccccc23)ccc1OCC(=O)N1CCOCC1 | 16µM | i | i | i | i | i
O=C(NCc1ccco1)c1cc(-c2ccc(Cl)cc2)on1 | ? | ? | 3.2µM | i | i | i
Cc1cccc(/C=N/NC(=O)c2cc(-c3cccnc3)nc3ccccc23)c1 | i | i | i | i | i | i
CCN(CC(=O)Nc1ccc2c(c1)OCCO2)c1nc(-c2cccnc2)nc2ccccc12 | 13µM | i | i | i | i | i
Cc1c([N+](=O)[O-])c(C(=O)N2CCCC2)nn1C | i | i | i | i | i | i
CSCC[C@H](NC(=O)c1cccc(S(=O)(=O)N2CCCCCC2)c1)c1nc2ccccc2[nH]1 | 23µM | nt | nt | nt | nt | i
O=C(O)C1CC(=O)N(CCc2ccccc2)C1 (stereo not given) | i | i | i | i | i | i
Cc1ccc(S(C)(=O)=O)cc1C(=O)Nc1cccc(S(=O)(=O)N2CCCCCC2)c1 | 12µM | i | i | nt | nt | i
C/C(=N\Nc1ccc(C)c(Cl)c1)c1cccnc1 | ? | ? | ? | 15µM | nt | i
Cn1cc(CCNC(=O)c2ccc3nc(Cc4ccccc4F)oc3c2)cn1 | ? | 1.6µM | 2.5µM | 5.4µM | nt | ?
CC(C)(C)c1ccc(C(=O)NCCCNC(=O)c2ccccn2)cc1 | i | i | i | 17µM | nt | i
